A549 viability: counter-screen for Nrf2 inhibitors: cytotoxicity in A549 cells. A549 ARE-Fluc cells, CellTiter-Fluor viability, 18-24 h. Potency, µM (titrated, usually from 46 µM), without a hit: at the highest dose activity change, negative = cytotoxicity, actives largely listed as inhibitors. 390,000 tested, 0.16% active; further: on the % scale 0 is the no-effect control and ±100 the full control effect
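A549 ARE-Fluc cells in 5% FBS OPTI-MEM, 5000 cells/well, rested 2 h then exposed to compounds in concentration-response for 18-24 h at 37 °C. Viability by CellTiter-Fluor fluorescence (Ex 405/Em 525) after 30 min; luciferase luminescence (BugLite, 15 min, RT) read afterwards.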
HepG2 tox: kills HepG2 cells in TGF-b inhibitor counter-screen; HepG2 CAGA-GFP viability, ATP luminescence, 18 h; Potency, µM (titrated, usually from 46.1 µM), for the others: at the highest dose activity change, negative = cytotoxicity, hits mostly cytotoxic; AID 588856; 410,000 tested, 0.76% active
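CellTiter-Glo luminescence gave cytotoxicity after 18 hours at 37 degrees C. The cells were HepG2 CAGA-GFP in 1% FBS DMEM, stimulated with 500 pg/mL TGF-beta after compound addition. %Activity was normalised to no-cell wells (complete cell-killing) and DMSO (no toxicity), and curves were fitted and classified.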
Nrf2 block: Nrf2 pathway inhibition; A549 ARE-Fluc reporter, luciferase luminescence, 18-24 h; Potency, µM (top dose mostly 46 µM), for the others: at the top dose activity change, negative = inhibition, usual class: inhibitors; 360,000 tested, 2.1% active; further: on the % scale 0 is the no-effect control and ±100 the full control effect; nearly all actives have a fitted effect of over 60% in size
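A549 ARE_Fluc cells, 5000/well, 5% FBS OPTI-MEM; compounds in dose-response, 18-24 h at 37 °C/5% CO2; CellTiter-Fluor viability read (Ex 405/Em 525), then BugLite luciferase luminescence = Nrf2 activity.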
Nrf2 activator: Nrf2 pathway activation; AREc32 ARE-luciferase reporter (MCF7-derived line), luminescence, 24 h; Potency, µM (highest dose often 46.1 µM), for inactives: at the top dose activation, usual class: activators; 410,000 tested, 0.31% active; AID 624171; further: % of control where 0% means no effect; nearly all actives have a fitted effect of over 65% in size
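For detection, Steady-Glo was added and plates sat 30 min at RT; before that, AREc32_Fluc cells grown overnight in OPTI-MEM/5% FBS had been treated with 23 nL compound for 24 hr at 37 deg C.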
TGFb inhibitor: TGF-b pathway inhibition; HepG2 CAGA-GFP TGF-b/SMAD3 reporter, GFP fluorescence, 18 h; TGF-beta stimulated, 500 pg/mL final; Potency, µM (titrated, usually from 46.1 µM), inactives show at the highest dose activity, negative = inhibition, most hits filed as inhibitors; 410,000 tested, 1.2% active; AID 588855; further: on the % scale 0 is the no-effect control and ±100 the full control effect; nearly all actives have a fitted effect of over 65% in size
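Cell-based qHTS in HEPG2 carrying a CAGA-GFP Smad reporter; compounds added before 500 pg/mL final TGF-beta, 18 h incubation at 37 degrees C, GFP fluorescence quantified per cell by imaging cytometry.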
Active calls of the source: *; ? = inconclusive; . = not tested or not shown. The list is not random: actives were taken first. Their share in the collection is about 3.6%. The call rests on the fitted dose curve; in most records, active means well fitted curve in the direction sought with a large enough effect; inconclusive means small, poorly fitted or top-dose-only effect, or another doubt; inactive means no such curve, though single readings can be large; an effect the other way counts as inactive or inconclusive. Potency means the concentration at half of the fitted maximal effect.

SMILES	A549 viability	HepG2 tox	Nrf2 block	Nrf2 activator	TGFb inhibitor
COc1cccc(C2c3c(ncn(CCCN4CCOCC4)c3=N)Oc3ccc4ccccc4c32)c1 (stereo unspecified)	15µM*	.	-125%	.	.
CCOc1ccccc1N(C)C(=O)c1cc2c(=O)n(CC)c3ccccc3c2s1	?	11µM*	?	0%	?
Cc1csc2nc(CNC(=O)c3cccc(C(F)(F)F)c3)cn12	1%	-4%	-21%	29%	-3%
Cn1ncc2c(O/N=C(\N)c3ccc(C(F)(F)F)cc3)ncnc21	?	-111%	18µM*	-4%	?
CCCCNC1=CC(=O)C(NCCCC)=CC1=O	-11%	-1%	0%	0%	-10%
C=CC[C@@H](CC(=O)N(CCO)Cc1ccccc1)C(=O)N[C@@H](COC(=O)[C@H](CC=C)CC(=O)OC(C)(C)C)Cc1c[nH]c2ccccc12	?	8%	23µM*	-5%	?
COc1ccc(C2c3ccc4ccccc4c3Oc3ncn(CCN(C)C)c(=N)c32)cc1 (stereo unspecified)	-4%	-80%	17%	10%	16µM*
CCCCNC(=O)c1nn(C)c2c1CSc1ccccc1-2	-15%	-13%	21µM*	15%	-8%
Cc1nn(C)cc1CN(C)Cc1ccc(OCC(O)CN2CCCCC2)cc1 (stereo unspecified)	-18%	-12%	34%	0%	-1%
Cc1occc1-c1nnc(SCC(=O)c2ccc(F)cc2)n1Cc1ccco1	-5%	-34%	-20%	0%	0%
O=C(CC(O)(c1ccccc1)C(F)(F)C(F)F)c1cccs1 (stereo unspecified)	-10%	7%	16%	2%	-12%
Cc1cc(C(=O)NC2CCCc3c2cnn3-c2cccc(C)c2C)no1 (stereo unspecified)	-11%	-28%	?	-1%	?
Cc1csc(-c2coc3cc(O)cc(C)c3c2=O)n1	1%	-31%	?	10µM*	-26%
CCC(=O)Nc1cc2c(cc1Cl)-c1ccccc1C2	0%	13µM*	?	21%	17%
CCC(C)(C)C1CCc2c(sc(N)c2C(N)=O)C1 (stereo unspecified)	8%	-8%	18µM*	3%	?
CCOC(=O)n1c(=O)oc2ccccc21	-4%	-16%	9%	0%	6%
CC(=O)Nc1cccc(Oc2ncnc3scc(-c4ccc(C)cc4)c23)c1	?	-27%	18µM*	0%	?
Cc1nn(CCCC(=O)NCc2ccc(OC(C)C)cc2)c(=O)c2c1sc1ccccc12	-11%	4%	-24%	0%	26%
CNc1oc(/C=C/c2ccccc2)nc1C#N	5%	-3%	?	2.8µM*	0%
N#CCCn1cc(/C=C2\NC(=S)N(c3ccccc3)C2=O)c(-c2ccc(-c3ccccc3)cc2)n1	21µM*	-4%	18µM*	0%	10µM*
COc1cc(NC(=O)c2cc3ccccc3cc2OC)ccc1NC(=O)c1cccs1	-10%	-6%	5.2µM*	-1%	0%
O=C1N/C(=N/N=C/c2ccccc2O)SC1Cc1ccc(F)cc1 (stereo unspecified)	-5%	-29%	-13%	1%	?
COc1ccc(-c2n[nH]c(C)c2-c2cscn2)c(O)c1	7%	-3%	-10%	-1%	-1%
CCOC(=O)c1ccc(NS(=O)(=O)c2cc(C)ccc2OC)cc1	.	-37%	?	1%	-22%
Cc1cc(C(=O)COC(=O)c2cc(O)c3ccccc3c2O)c(C)n1CC1CCCO1 (stereo unspecified)	-18%	-30%	0%	9%	14µM*
SMILES	A549 viability	HepG2 tox	Nrf2 block	Nrf2 activator	TGFb inhibitor
Cc1nc2c(C(=O)NC(C)c3ccccc3)cnn2c(C)c1Cc1ccccc1 (stereo unspecified)	-19%	13µM*	.	-3%	-10%
C=CC[C@@H](CC(=O)N[C@H](CO)Cc1ccccc1)C(=O)N[C@H](COC(=O)[C@H](CC=C)CC(=O)OC(C)(C)C)Cc1c[nH]c2ccccc12	?	-38%	?	-1%	16µM*
CC1(C)CC[C@]2(C(=O)n3ccnc3)CC[C@]3(C)[C@H](C(=O)C=C4[C@@]5(C)C=C(C#N)C(=O)C(C)(C)[C@@H]5CC[C@]43C)[C@@H]2C1	6.5µM*	-97%	5.8µM*	1.1µM*	?
CN(CCC#N)C(=O)COC(=O)c1ccc2c(c1)C(=O)N(C1CCCCC1)C2=O	-1%	4%	-11%	0%	16%
FC1(F)Oc2ccc(-c3ccc4ncnc(NCc5cccs5)c4c3)cc2O1	-13%	.	13µM*	.	.
O=[N+]([O-])c1cc(-n2cnnn2)ccc1N1CCC(Cc2ccccc2)CC1	?	-14%	10µM*	0%	10%
COc1ccc2cc(C(=O)N3CCN(Cc4ccc5c(c4)OCO5)CC3)[nH]c2c1	-26%	-5%	21µM*	3%	?
Cc1ccnc2c(Cl)ccc(Cl)c12	.	-20%	.	.	-15%
CN(C1=C(NC(=O)c2ccc(Cl)cc2)C(=O)c2ccccc2C1=O)c1ccccc1	0%	-53%	3%	-1%	13µM*
COc1cccc(NS(=O)(=O)c2ccc3c(c2)CCN3C(C)=O)c1	-6%	-20%	10µM*	4%	-34%
COc1ccc(NS(=O)(=O)c2ccc3c(c2)C(C(C)C)C(=O)N3)cc1 (stereo unspecified)	-1%	-49%	?	-1%	7%
COc1ccccc1/C=C1\SC(N2CCC(C)CC2)=NC1=O	-1%	-26%	15%	6%	-5%
Cc1ccc(NC(=O)Nc2ccc3c(c2)N(C)C(=O)c2ccccc2S3)c(C)c1	-9%	8%	-7%	0%	1%
COc1ccc(-c2cn[nH]c2-c2ccc(OCc3ccccc3)cc2O)cc1	3%	-142%	-7%	0%	?
COc1ccc(C2=NN(C(=O)c3ccccc3)C(c3ccccc3)C2)c(O)c1 (stereo unspecified)	-3%	5%	26%	1%	7%
CC(C)C[C@@H](CO)N(Cc1ccccc1)S(=O)(=O)N(Cc1ccccc1)[C@@H](CO)CC(C)C	?	16µM*	?	-4%	10µM*
CCOC(=O)c1cnc(-n2nc(C)cc2C)nc1NNc1nc(C)cc(C)n1	5%	-1%	-17%	1%	-9%
COc1ccc(CN2CC(=O)N3[C@H]4c5ccc(OC)cc5OC[C@@H]4[C@H](c4ccccc4)[C@]3(C)C2=O)cc1	-4%	-33%	4%	-1%	-1%

Compound activity (PubChem)
